Some test systems named below: SR leukemia; RPMI-8226 leukemia; OVCAR-8 ovarian; OVCAR-5 ovarian; OVCAR-4 ovarian; SK-OV-3 ovarian; IGROV1 ovarian; OVCAR-3 ovarian; HS 578T breast; NCI/ADR-RES ovarian.
Common to all, as to assay: NCI-60 one-dose screen, 48 h (100 = growth as untreated, 0 = no growth, -100 = all killed)
What all share (settings): 10 µM unless noted

The panel holds about 83,000 compounds, 20% with a hit somewhere; the sample as a whole holds those more often.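 Growth was measured after 48 h exposure to one concentration of compound in 96-well plates. Values under 10 count as active.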 Values without a mark were called inactive. The source made the active and inactive calls.

For the compound `COc1ccc(C2=C(Br)C(=O)c3nc(C)ccc3C2=O)cc1`, the growth with SR leukemia is 17.3%; with RPMI-8226 leukemia, 72.5%; with OVCAR-8 ovarian it was 88.8%; in the experiment on OVCAR-5 ovarian, 109%; in the experiment with OVCAR-4 ovarian, 87.9%; in the experiment on SK-OV-3 ovarian, 85.1%. Besides, the growth was 87.5% with IGROV1 ovarian, 40% with OVCAR-3 ovarian, 90.8% in the experiment with HS 578T breast and 97.4% in the experiment on NCI/ADR-RES ovarian.

Consider `CCCCCCC12CCC(=O)N1CCc1cncn12` (stereo not given), for which the growth was 116% in the experiment with SR leukemia; 94.6% with RPMI-8226 leukemia; 101% in the experiment with OVCAR-8 ovarian; 98.7% in the experiment with OVCAR-5 ovarian; 119% in the experiment on OVCAR-4 ovarian; 99.2% in the experiment on SK-OV-3 ovarian. Besides, the growth in the experiment on IGROV1 ovarian was 105%; in the experiment on OVCAR-3 ovarian, 118%; in the experiment with HS 578T breast, 112%; in the experiment on NCI/ADR-RES ovarian, 104%.

With `Nc1ncnc2c1C(c1ccccc1)c1ccc3ccccc3c1O2` (stereo not given), the growth is 55.1% in the experiment with SR leukemia; 80.8% in the experiment with RPMI-8226 leukemia; 79.6% in the experiment on OVCAR-8 ovarian; 99% with OVCAR-5 ovarian; 86.5% in the experiment with OVCAR-4 ovarian; 64.7% in the experiment with SK-OV-3 ovarian. For the same compound, the growth with IGROV1 ovarian was 77.8%; with OVCAR-3 ovarian it was 93.9%; with HS 578T breast it was 93.7%; in the experiment with NCI/ADR-RES ovarian, 80.9%.

As for `Cc1ccc2c(Cn3cc(CSc4nc5ccccc5o4)nn3)cc(=O)oc2c1`, the growth is 99.6% in the experiment with SR leukemia; 100% in the experiment with RPMI-8226 leukemia; 97.4% in the experiment with OVCAR-8 ovarian; 116% with OVCAR-5 ovarian; 107% in the experiment with OVCAR-4 ovarian; 81% with SK-OV-3 ovarian. Moreover, the growth in the experiment on IGROV1 ovarian was 107%; in the experiment on OVCAR-3 ovarian, 115%; in the experiment with HS 578T breast, 107%; with NCI/ADR-RES ovarian it was 99.3%.

As to `COc1ccccc1N1CCCCC1`, the growth in the experiment on SR leukemia is 112%; with RPMI-8226 leukemia it was 101%; in the experiment with OVCAR-8 ovarian, 110%; with OVCAR-5 ovarian it was 86.2%; in the experiment on OVCAR-4 ovarian, 109%; with SK-OV-3 ovarian, 100%. In addition, the growth was 101% in the experiment on IGROV1 ovarian, 114% with OVCAR-3 ovarian, 101% with HS 578T breast and 106% in the experiment on NCI/ADR-RES ovarian.

Regarding `C/C(=N\O)c1ccc(Cl)cc1`, the growth in the experiment with SR leukemia is 78.1%; in the experiment with RPMI-8226 leukemia, 107%; in the experiment with OVCAR-8 ovarian, 88.6%; in the experiment on OVCAR-5 ovarian, 118%; with OVCAR-4 ovarian, 109%; with SK-OV-3 ovarian it was 108%. For the same compound, the growth was 155% with IGROV1 ovarian, 113% in the experiment with OVCAR-3 ovarian, 90.4% with HS 578T breast and 108% in the experiment on NCI/ADR-RES ovarian.

Turning to `CCOCCNC1=C(Cl)C(=O)c2ccccc2C1=O`, the growth in the experiment with SR leukemia is 89.3%; with RPMI-8226 leukemia it was 90.4%; with OVCAR-8 ovarian it was 106%; in the experiment on OVCAR-5 ovarian, 120%; in the experiment with OVCAR-4 ovarian it was 107%; with SK-OV-3 ovarian, 108%. Moreover, the growth was 112% in the experiment with IGROV1 ovarian, 101% in the experiment with OVCAR-3 ovarian, 91.9% with HS 578T breast and 103% in the experiment with NCI/ADR-RES ovarian.

In the case of `N#Cc1c(-c2ccc(Cl)cc2)c(C#N)c2c(C#N)c(N)nn2c1N`, the growth in the experiment on SR leukemia is 69.5%; in the experiment with RPMI-8226 leukemia, 73.9%; in the experiment on OVCAR-8 ovarian, 88%; with OVCAR-5 ovarian, 86.9%; with OVCAR-4 ovarian, 82.4%; with SK-OV-3 ovarian, 70.5%. The growth in the experiment with IGROV1 ovarian was 74.1%; with OVCAR-3 ovarian it was 93.8%; with HS 578T breast it was 79.4%; with NCI/ADR-RES ovarian, 96.3%.

Consider `Cc1cccc(/C=C/c2c(C(=O)/C=C/c3ccccc3)c(C)nc3ccccc23)c1`, for which the growth in the experiment with SR leukemia is 11.8%; with RPMI-8226 leukemia, -11.6% (active); in the experiment on OVCAR-8 ovarian it was -13.7% (active); with OVCAR-5 ovarian, -37.9% (active); in the experiment with OVCAR-4 ovarian it was 2.06% (active); in the experiment with SK-OV-3 ovarian, 33.7%. The growth in the experiment with IGROV1 ovarian is -27.6% (active); with OVCAR-3 ovarian, -50.6% (active); in the experiment with HS 578T breast it was 18.9%; in the experiment with NCI/ADR-RES ovarian, -8.03% (active).

On to `O=C(/C=C/c1ccccc1)Nc1ncc(Cc2ccccc2Cl)s1`, for which the growth in the experiment on SR leukemia was 17.9%; with RPMI-8226 leukemia, 25.4%; in the experiment with OVCAR-8 ovarian, 39.5%; with OVCAR-5 ovarian it was 44%; with OVCAR-4 ovarian, 70.2%; with SK-OV-3 ovarian it was 44.4%. Also, the growth in the experiment with IGROV1 ovarian was 31.5%; with OVCAR-3 ovarian, -24.2% (active); in the experiment with HS 578T breast it was 28.2%; in the experiment on NCI/ADR-RES ovarian it was 9.49% (active).

Consider `Fc1cc2c(cc1Cl)N(c1ncnc3ccc(-c4ccc5n[nH]nc5c4)cc13)CC2`, for which the growth is 66.8% in the experiment on SR leukemia; 92% in the experiment on RPMI-8226 leukemia; 85.6% in the experiment with OVCAR-8 ovarian; 76.5% in the experiment with OVCAR-5 ovarian; 81.3% in the experiment with OVCAR-4 ovarian; 95.6% in the experiment with SK-OV-3 ovarian. The growth with IGROV1 ovarian is 32.2%; with OVCAR-3 ovarian, 69%; with HS 578T breast, 58.2%; in the experiment on NCI/ADR-RES ovarian it was 87.3%.

Regarding `COC(=O)C1Cc2ccccc2CN1C(=O)c1ccc2c(c1)Cc1ccccc1-2` (stereo not given), the growth with SR leukemia was 57.2% [50 µM]; with RPMI-8226 leukemia, 18.1% [50 µM]; in the experiment on OVCAR-8 ovarian, 32.4% [50 µM]; with OVCAR-5 ovarian, 62.4% [50 µM]; with OVCAR-4 ovarian, 20.2% [50 µM]; with SK-OV-3 ovarian it was 86% [50 µM]. Moreover, the growth in the experiment with IGROV1 ovarian is 42.8% [50 µM]; with OVCAR-3 ovarian, 47% [50 µM]; in the experiment with HS 578T breast, 70.4% [50 µM]; in the experiment on NCI/ADR-RES ovarian, 25.6% [50 µM].

Regarding `Fc1cccc(Oc2ccc(Nc3ncnc4ccc(OCCCN5CCOCC5)cc34)cc2Cl)c1`, the growth was 20.9% with SR leukemia; 38.5% in the experiment with RPMI-8226 leukemia; 62% in the experiment with OVCAR-8 ovarian; 78.1% with OVCAR-5 ovarian; 53.5% with OVCAR-4 ovarian; 7.14% (active) in the experiment on SK-OV-3 ovarian. Besides, the growth is 12.1% with IGROV1 ovarian, 45.4% with OVCAR-3 ovarian, 74.5% with HS 578T breast and 55.1% in the experiment on NCI/ADR-RES ovarian.

The values above are taken from PubChem BioAssay (NCI).
